Results published in PubChem BioAssay.
The source made the active and inactive calls.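 Rule for the calls, unless noted: active = visual image review flags a hit and inhibition of aggregation exceeds 20%; inconclusive = visual hit but inhibition at or below 20%; inactive = no hit on visual image review.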

Experiments:
[1] = inhibitors of TNFa-induced NFkB p65 translocation, primary screen, imaging, HUVEC, MLSMR starter and 10KST1 sets (AID 438;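 active = inhibition above 20% together with a positive visual image hit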;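 note: compound added about 3h40 before a 20 min TNFalpha stimulation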;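 for inhibition: signal is the nuclear over cytoplasmic p65 intensity ratio per well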); details: HUVEC TNFa-induced p65 nuclear translocation; cell count: measured here: nuclei count (cytotoxicity indicator), at 2.08 µM; inhibition: at 2 µM, stronger effect = higher value, 0% TNFa-plus-vehicle, 100% no-TNFa wells
[2] = reduction of polyQ htt aggregates in cells – imaging, exon1htt(103Q)mCFP cells, high-content imaging, primary screen (AID 483); details: exon1htt(103Q)mCFP cell line, aggregate imaging, at 2 µM; inhibition of aggregation: stronger effect = higher value; nuclei count: measured here: cell count, toxicity;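 note: compound exposure lasted 3 days before fixation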;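 for nuclei count: percent of the per-plate median nuclei count of sample wells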
[3] = endothelial E-selectin expression blockers – imaging, HUVEC, immunofluorescence, MLSMR starter and 10KST1 sets, primary screen (AID 487;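 active = visually confirmed hit in the image check and inhibition above 20%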;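 for inhibition: signal is fraction of cell area covered by stained E-selectin grains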;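 for nuclei count: 100% = median nuclei count of all wells on the same plate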); details: HUVEC TNFalpha-induced E-selectin immunofluorescence imaging, at 2 µM; inhibition: stronger effect = higher value; nuclei count: measured here: cell number, toxicity
[4] = target: Voltage-gated potassium channel subunit beta-2 (Rattus norvegicus) (UniProt P62483); assay: inhibitors of rat Kvbeta2 reductase activity – biochemical, NADPH fluorescence, primary screen (AID 622;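 active = fluorescence slope higher than the sample average by over 3 SD, cut at about -0.22 in these data, passing the limit was not always enough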;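 note: slope of raw intensity against log time taken from 70 to 1610 s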); details: recombinant KvBeta, 4-cyanobenzaldehyde reduction, at 10 µM, stronger effect = higher value
Voltage-gated potassium channel subunit beta-2 (Rattus norvegicus), sequence (P62483 whole entry, looked up): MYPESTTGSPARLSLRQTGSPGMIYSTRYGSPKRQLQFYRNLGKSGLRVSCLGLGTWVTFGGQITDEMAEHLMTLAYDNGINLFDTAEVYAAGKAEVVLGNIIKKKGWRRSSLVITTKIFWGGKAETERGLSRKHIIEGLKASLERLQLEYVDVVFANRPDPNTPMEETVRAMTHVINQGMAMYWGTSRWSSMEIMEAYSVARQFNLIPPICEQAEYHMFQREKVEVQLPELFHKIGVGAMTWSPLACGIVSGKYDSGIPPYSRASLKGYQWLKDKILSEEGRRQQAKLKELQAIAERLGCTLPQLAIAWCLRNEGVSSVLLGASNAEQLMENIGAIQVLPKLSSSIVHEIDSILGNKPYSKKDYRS

[5] = target: Voltage-gated potassium channel subunit beta-2 (Rattus norvegicus) (UniProt P62483); assay: enhancers of rat Kvbeta2 NADPH turnover – biochemical, NADPH fluorescence, primary screen (AID 623;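 active = NADPH fluorescence slope more negative than the mean of all samples by about 3 SD, 99.7% confidence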;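 note: fluorescence intensity change per second fitted from 20 to 320 s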); details: Recombinant KvBeta, NADPH fluorescence decrease slope, 10 min; at 10 µM; stronger effect = lower value
[6] = target: Alpha-2C adrenergic receptor (Homo sapiens) (UniProt P18825); assay: compounds altering alpha2C-coupled GIRK flux – cell-based, HEK293 alpha2C/GIRK1/2, thallium flux, primary screen (AID 624;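 active = fluorescence slope after compound addition differing from the mean of all screened samples at 99.7% confidence, in either direction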;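 note: slope of fluorescence ratio to pre-addition baseline per second over 15 to 24 s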); details: thallium flux BTC fluorescence, at 10 µM, actives lie on both sides
Alpha-2C adrenergic receptor (Homo sapiens), sequence (P18825 whole entry, looked up): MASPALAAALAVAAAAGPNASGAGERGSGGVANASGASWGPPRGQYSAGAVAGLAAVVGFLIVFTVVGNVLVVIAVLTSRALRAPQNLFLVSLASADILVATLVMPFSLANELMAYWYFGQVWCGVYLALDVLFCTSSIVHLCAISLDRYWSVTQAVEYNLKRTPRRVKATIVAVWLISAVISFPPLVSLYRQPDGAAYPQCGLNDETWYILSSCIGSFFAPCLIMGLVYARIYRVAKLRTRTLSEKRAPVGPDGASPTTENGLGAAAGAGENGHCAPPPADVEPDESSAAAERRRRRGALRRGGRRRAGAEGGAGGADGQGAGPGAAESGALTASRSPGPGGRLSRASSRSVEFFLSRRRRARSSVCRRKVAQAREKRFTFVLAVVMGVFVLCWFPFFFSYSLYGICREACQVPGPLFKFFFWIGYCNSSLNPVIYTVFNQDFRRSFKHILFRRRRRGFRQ

[7] = blockers of RIG-like receptor reporter activation – cell-based, Sendai virus stimulus, luciferase, 10K MLSCN set, TLR/RLR signaling modifier project, primary screen (AID 602276;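 active = inhibition at or above 50% at 10 µM; inactive = inhibition below 50%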;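 note: firefly luciferase from ISG56 promoter only with Renilla not read in this screen; 0% = Sendai virus plus DMSO and 100% = medium plus DMSO without virus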); details: HEK293 RL24 IRF3 luciferase reporter, at 10 µM, stronger effect = higher value
[8] = TLR3 IRF3 reporter activation blockers – cell-based, poly I:C stimulus, luciferase, 10K MLSCN set, primary screen (AID 602277;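 active = inhibition of the reporter signal at or above 50%; inactive = inhibition below 50%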); details: HEK293-TLR3 RL24 IRF3 luciferase reporter, at 10 µM, stronger effect = higher value

Row | SMILES | cell count [1] | inhibition [1] | inhibition of aggregation [2] | nuclei count [2] [%] | inhibition [3] | nuclei count [3] [%] | fluorescence slope [4] | NADPH fluorescence slope [5] | slope [6] | inhibition [7] | inhibition [8]
1 | CCC(C(=O)N1CCc2cc(OC)c(OC)cc2C1)c1ccccc1 (centres undefined) | 598 | 5% (inactive) | -8.2% (inactive) | 88.6 | 11.7% (inactive) | 103 | -0.478 (inactive) | 5.9e-06 (inactive) | 0.00474 (inactive) | 3.51% (inactive) | 6.78% (inactive)
2 | Cn1c(C(=O)OCC(=O)NCC2CCCO2)cc2sccc21 (centres undefined) | 497 | -1% (inactive) | -7.3% (inactive) | 108 | -79% (inactive) | 107 | -0.451 (inactive) | 9.3e-06 (inactive) | 0.00457 (inactive) | 13.3% (inactive) | 13.1% (inactive)
3 | O=C1CC(N2CCN(c3ccc(Cl)c(Cl)c3)CC2)C(=O)N1 (centres undefined) | 361 | 0.7% (inactive) | -7.2% (inactive) | 87.1 | 25.6% (inactive) | 98.6 | -0.466 (inactive) | -4.7e-05 (inactive) | 0.00625 (inactive) | -2.47% (inactive) | 20.7% (inactive)
4 | c1ccc(Oc2ccc(-n3cnnn3)cc2)cc1 | 254 | 1.5% (inactive) | -1.2% (inactive) | 66 | -14% (inactive) | 106 | -0.391 (inactive) | 9.8e-07 (inactive) | 0.00429 (inactive) | -11.3% (inactive) | 0.336% (inactive)
5 | CCn1c(SCc2cccc(C(F)(F)F)c2)nnc1-c1ccco1 | 616 | 4.8% (inactive) | 4.5% (inactive) | 94.1 | -15.2% (inactive) | 104 | -0.414 (inactive) | -3.6e-05 (inactive) | 0.00568 (inactive) | 13.2% (inactive) | 3.48% (inactive)
6 | COc1ccccc1OCCCn1c(=O)oc2ccccc21 | 219 | 3.7% (inactive) | 3.2% (inactive) | 91.4 | -46.5% (inactive) | 94.4 | -0.506 (inactive) | -4.3e-05 (inactive) | 0.00513 (inactive) | -13.6% (inactive) | -42.9% (inactive)
7 | COc1cccc(/C=N/n2c(-c3ccco3)nc3ccccc3c2=O)c1 | 692 | -0.9% (inactive) | -10.2% (inactive) | 74.5 | 33.1% (inactive) | 105 | -0.293 (inactive) | -4.4e-05 (inactive) | 0.00576 (inactive) | -12.1% (inactive) | -6.01% (inactive)
8 | Cc1cccc(N2C(=O)CC(N3CCN(c4cccc(C(F)(F)F)c4)CC3)C2=O)c1 (centres undefined) | 593 | -7.2% (inactive) | 3.8% (inactive) | 126 | -13.6% (inactive) | 119 | -0.386 (inactive) | 8.5e-06 (inactive) | 0.00436 (inactive) | 10.3% (inactive) | 36.4% (inactive)
9 | C=CCNC(=O)CSc1nc2sc(C)c(C)c2c(=O)[nH]1 | 590 | -3.4% (inactive) | 13.2% (inactive) | 91.2 | 5.1% (inactive) | 112 | -0.556 (inactive) | -3.3e-05 (inactive) | 0.00731 (inactive) | 9.71% (inactive) | 21.7% (inactive)
10 | O=c1oc2ccccc2c2c1ncn2-c1ccccc1 | 375 | 0% (inactive) | -20.2% (inactive) | 113 | -9.9% (inactive) | 114 | -0.45 (inactive) | 7.5e-05 (inactive) | 0.00569 (inactive) | 16.7% (inactive) | 27.6% (inactive)
11 | O=C(Nc1ccc2c(c1)OCCO2)c1ccco1 | 337 | -3.5% (inactive) | -13.9% (inactive) | 118 | 6.1% (inactive) | 102 | -0.488 (inactive) | -3.7e-05 (inactive) | 0.00709 (inactive) | -48.4% (inactive) | -81.4% (inactive)
12 | CCOC(=O)C1CCCN(Cc2nc(N)nc(Nc3ccc(C)cc3)n2)C1 (centres undefined) | 580 | 1% (inactive) | -0.6% (inactive) | 90.1 | -41.3% (inactive) | 130 | -0.438 (inactive) | -0.000102 (inactive) | 0.00446 (inactive) | 22.6% (inactive) | 17.2% (inactive)
13 | Cn1c(C(=O)NCCCN2CCCCCC2)cc2c(=O)n(C)c3ccccc3c21 | 653 | 5.5% (inactive) | -31.5% (inactive) | 76.6 | -33.1% (inactive) | 101 | -0.639 (inactive) | -4.1e-06 (inactive) | 0.00675 (inactive) | 72.2% (active) | 79% (active)
14 | CCOC(=O)N1CCN(C(=O)CN2C(=O)COc3ccc(C)cc32)CC1 | 590 | 1.5% (inactive) | 9.7% (inactive) | 98.6 | -64.6% (inactive) | 107 | -0.364 (inactive) | -3.7e-05 (inactive) | 0.00215 (inactive) | 7.89% (inactive) | 29.7% (inactive)
